In PubChem BioAssay (NCATS):
Results filed as inconclusive are left out. Where a call stands in place of a potency, no number is given. Unmarked numbers belong to inactive results. Active and inactive are the calls of the source. Calls come from the whole dose curve; as a rule, active = well fitted curve in the direction sought with a large enough effect; inconclusive = small, poorly fitted or top-dose-only effect, or another doubt; inactive = no such curve, though single readings can be large; an effect the other way counts as inactive or inconclusive.

What was measured:
CRL-7250 = normal cell line; test: Cytotoxic Profiling of Annotated Libraries Using Quantitative High-Throughput Screening (AID 1296008); details: Five cell lines viability, CellTiter-Glo ATP luminescence, 48-72 h; max response: active compounds read low; note: nearly all actives have a fitted effect of over 60% in size; note: potency is the fitted concentration of half-maximal effect
Method in brief: (§1)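 Cells exposed to compounds for 48 or 72 hr at 37 degrees Celsius. Viability read as ATP-coupled luminescence with CellTiter-Glo after 10 min at room temperature.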

HEK293 = test: as above; details: Five cell lines viability, CellTiter-Glo ATP luminescence, 48-72 h; max response: active compounds read low
Method in brief: as §1

HaCat [1] = test: as above; details: Five cell lines viability, CellTiter-Glo ATP luminescence, 48-72 h; max response: active compounds read low
Method in brief: as §1

KB-3-1 = test: as above; details: Five cell lines viability, CellTiter-Glo ATP luminescence, 48-72 h; max response: active compounds read low
Method in brief: as §1

NIH3T3 [2] = test: as above; details: Five cell lines viability, CellTiter-Glo ATP luminescence, 48-72 h; max response: active compounds read low
Method in brief: as §1

HACAT [3] = test: qHTS assay to identify novel small-molecules to repurpose for Merkel cell carcinoma treatment (AID 1296009); details: MCC and control cell lines, CellTiter-Glo viability, 72 h; at 44.8 µM (top of the series) unless noted; note: nearly all actives have a fitted effect of over 60% in size; note: potency is the fitted concentration of half-maximal effect
Method in brief: (§2)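 CellTiter-Glo luminescence after 72 hr compound exposure at 37 degree celsius gave cell viability. Libraries NPC and MIPE were run as 8- and 11-point dose responses; RLUs normalized to DMSO (negative) and no-cell (cytotoxicity) controls.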

MCC-13 = test: as above; details: MCC and control cell lines, CellTiter-Glo viability, 72 h; series mostly up to 46 µM
Method in brief: as §2

MCC-26 = test: as above; details: MCC and control cell lines, CellTiter-Glo viability, 72 h; series mostly up to 46 µM
Method in brief: as §2

MKL-1 = test: as above; details: MCC and control cell lines, CellTiter-Glo viability, 72 h; series mostly up to 46 µM
Method in brief: as §2

UISO = test: as above; details: MCC and control cell lines, CellTiter-Glo viability, 72 h; series mostly up to 46 µM
Method in brief: as §2

WaGa = test: as above; details: MCC and control cell lines, CellTiter-Glo viability, 72 h; series mostly up to 46 µM
Method in brief: as §2

MKL-2 = test: as above; details: MCC and control cell lines, CellTiter-Glo viability, 72 h; series mostly up to 46 µM
Method in brief: as §2

NIH3T3 [4] = test: as above; details: MCC and control cell lines, CellTiter-Glo viability, 72 h; at 44.8 µM (top of the series) unless noted
Method in brief: as §2

C33A = test: Primary qHTS to identify gynecologic anti-cancer compounds using libraries of approved drugs and bioactive compounds (AID 1345084); details: Gynecologic cancer cell panel viability, ATPlite luminescence, 48 h; series mostly up to 57.5 µM; note: nearly all actives have a fitted effect of over 55% in size
Method in brief: (§3)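 Luminescence from the ATPlite ATP-monitoring reagent indicates viable cell number; lower signal means cytotoxicity. Cells received compound 16 h after seeding and were exposed for 48 h across five concentrations.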

CASKI = test: as above; details: Gynecologic cancer cell panel viability, ATPlite luminescence, 48 h; series mostly up to 57.5 µM
Method in brief: as §3

Es-2 = test: as above; details: Gynecologic cancer cell panel viability, ATPlite luminescence, 48 h; series mostly up to 57.5 µM
Method in brief: as §3

HeLa = test: as above; details: Gynecologic cancer cell panel viability, ATPlite luminescence, 48 h; series mostly up to 57.5 µM
Method in brief: as §3

Hek293T [5] = test: as above; details: Gynecologic cancer cell panel viability, ATPlite luminescence, 48 h, control line for the selectivity index; series mostly up to 57.5 µM
Method in brief: as §3

JEG-3 = test: as above; details: Gynecologic cancer cell panel viability, ATPlite luminescence, 48 h; series mostly up to 57.5 µM
Method in brief: as §3

HEK293T [6] = test: qHTS assay to identify novel small-molecules to repurpose for Merkel cell carcinoma treatment (AID 1296009); details: MCC and control cell lines, CellTiter-Glo viability, 72 h; series mostly up to 44.8 µM; note: nearly all actives have a fitted effect of over 60% in size; note: potency is the fitted concentration of half-maximal effect
Method in brief: as §2

## O=C(O)CCCCC(CCSCc1ccccc1)SCc1ccccc1 (stereo not given)
CRL-7250
  max response: 0.756%
HEK293
  max response: -0.529%
HaCat [1]
  outcome: inactive
KB-3-1
  outcome: inactive
NIH3T3 [2]
  max response: 2.24%
HACAT [3]
  outcome: inactive
MCC-13
  Potency: inactive
MCC-26
  Potency: inactive
MKL-1
  Potency: inactive
UISO
  Potency: inactive
WaGa
  Potency: 13200 nM (active)

## C[C@@H]1[C@H](C)CC[C@]2(C(=O)O)CC[C@]3(C)C(=CC[C@@H]4[C@@]5(C)C[C@@H](O)[C@H](O)[C@@](C)(CO)[C@H]5CC[C@]43C)[C@@H]12
CRL-7250
  max response: -10.9%
HEK293
  max response: -10.4%
HaCat [1]
  max response: 2.03%
KB-3-1
  outcome: inactive
NIH3T3 [2]
  outcome: inactive
MCC-13
  Potency: inactive
MCC-26
  Potency: inactive
MKL-1
  Potency: inactive
MKL-2
  Potency: inactive
NIH3T3 [4]
  outcome: inactive
UISO
  Potency: inactive
WaGa
  Potency: inactive

## CC(C)(C)[C@H](NC(=O)c1ccc(N)c(Cl)c1)C(=O)N1CCC[C@@H]1C(=O)N[C@H](C#N)CC(=O)O
CRL-7250
  outcome: inactive
HEK293
  max response: -9.49%
HaCat [1]
  outcome: inactive
KB-3-1
  max response: 5.36%
NIH3T3 [2]
  outcome: inactive
HACAT [3]
  outcome: inactive [at 4.96 µM]
MCC-13
  activity change, negative = cytotoxicity: 7.54% [at 4.84 µM]
MKL-1
  activity change, negative = cytotoxicity: 0.918% [at 4.84 µM]
NIH3T3 [4]
  outcome: inactive [at 4.96 µM]
UISO
  activity change, negative = cytotoxicity: 4.89% [at 4.84 µM]
WaGa
  activity change, negative = cytotoxicity: -0.0966% [at 4.84 µM]

## C[C@H](O)[C@@H]1C(=O)N2C(C(=O)O)=C(S[C@@H]3CN[C@H](CNS(N)(=O)=O)C3)[C@@H](C)[C@@H]12
CRL-7250
  max response: 4.32%
HEK293
  max response: 0.869%
HaCat [1]
  outcome: inactive
KB-3-1
  outcome: inactive
NIH3T3 [2]
  outcome: inactive
HACAT [3]
  outcome: inactive
MCC-13
  Potency: inactive
MKL-1
  Potency: inactive
MKL-2
  Potency: inactive
NIH3T3 [4]
  outcome: inactive
UISO
  Potency: inactive
WaGa
  Potency: inactive
C33A
  Potency: inactive
CASKI
  Potency: inactive
Es-2
  Potency: inactive
HeLa
  Potency: inactive
Hek293T [5]
  Potency: inactive
JEG-3
  Potency: inactive

## O=C(O)[C@H](CC(=O)N1C[C@@H]2CCCC[C@H]2C1)Cc1ccccc1
CRL-7250
  outcome: inactive
HEK293
  max response: -4.31%
HaCat [1]
  outcome: inactive
KB-3-1
  max response: 2.32%
NIH3T3 [2]
  outcome: inactive
HACAT [3]
  outcome: inactive
MCC-13
  Potency: inactive
MKL-1
  Potency: inactive
MKL-2
  Potency: inactive
NIH3T3 [4]
  outcome: inactive
UISO
  Potency: inactive
WaGa
  Potency: inactive

## N#Cc1c(NC(=O)c2cccc3ccccc23)sc2c1CCCC2
CRL-7250
  Potency: 1320 nM (active)
HEK293
  Potency: 372 nM (active)
HaCat [1]
  outcome: inactive
KB-3-1
  Potency: 469 nM (active)
NIH3T3 [2]
  Potency: 332 nM (active)
HACAT [3]
  outcome: inactive
UISO
  Potency: 1050 nM (active)

## COc1cc(C[C@@H](CO)[C@H](CO)Cc2ccc(O)c(OC)c2)ccc1O
CRL-7250
  max response: -0.633%
HEK293
  max response: -2.88%
HaCat [1]
  outcome: inactive
KB-3-1
  max response: 3.84%
NIH3T3 [2]
  outcome: inactive
HACAT [3]
  outcome: inactive
MCC-13
  Potency: inactive
MCC-26
  Potency: inactive
MKL-2
  Potency: 16600 nM (active)
NIH3T3 [4]
  outcome: inactive

## CCCCCCCCCCCCc1ccc(S(=O)(=O)Nc2nncs2)cc1
CRL-7250
  outcome: inactive
HEK293
  outcome: inactive
HaCat [1]
  max response: -11%
KB-3-1
  outcome: inactive
NIH3T3 [2]
  outcome: inactive
HEK293T [6]
  Potency: inactive
MCC-13
  Potency: inactive
MCC-26
  Potency: inactive
MKL-1
  Potency: inactive
MKL-2
  Potency: inactive
NIH3T3 [4]
  outcome: inactive
UISO
  Potency: inactive
WaGa
  Potency: inactive

## C[C@@H]1C(=O)O[C@H]2CC34[C@H]5C[C@@H](C(C)(C)C)C36[C@H](OC(=O)[C@@H]6O)O[C@@]4(C(=O)O5)[C@]21O (stereo not given in full)
CRL-7250
  outcome: inactive
HEK293
  max response: 3.06%
HaCat [1]
  outcome: inactive
KB-3-1
  max response: 2.09%
NIH3T3 [2]
  outcome: inactive
HACAT [3]
  outcome: inactive
MCC-13
  Potency: inactive
MCC-26
  Potency: inactive
NIH3T3 [4]
  outcome: inactive
UISO
  Potency: inactive

## CC(=O)O[C@]1(C(C)=O)CC[C@H]2[C@@H]3C=C(C)C4=CC(=O)CC[C@]4(C)[C@@H]3CC[C@@]21C
CRL-7250
  outcome: inactive
HEK293
  max response: -9.75%
HaCat [1]
  outcome: inactive; activator
KB-3-1
  outcome: inactive
NIH3T3 [2]
  max response: 4.47%
HACAT [3]
  outcome: inactive; activator
MCC-13
  Potency: inactive
MCC-26
  Potency: inactive
MKL-1
  Potency: 3320 nM (active)
MKL-2
  Potency: 2350 nM (active)
WaGa
  Potency: 1870 nM (active)

## NC(=O)Nc1cc(-c2ccc(CN3CCOCC3)cc2)sc1C(N)=O
CRL-7250
  Potency: 13200 nM (active)
HEK293
  Potency: 5260 nM (active)
HaCat [1]
  Potency: 332 nM (active)
KB-3-1
  Potency: 7430 nM (active)
NIH3T3 [2]
  Potency: 662 nM (active)
MCC-13
  Potency: inactive

## O=C(O)CCCCCC(=O)NN=C1CCCC1
CRL-7250
  max response: 1.92%
HEK293
  outcome: inactive
HaCat [1]
  max response: 0.832%
KB-3-1
  max response: 3.36%
NIH3T3 [2]
  max response: 3.56%
HEK293T [6]
  Potency: inactive
MCC-13
  Potency: inactive
MCC-26
  Potency: inactive
MKL-1
  Potency: inactive
MKL-2
  Potency: inactive
UISO
  Potency: inactive
WaGa
  Potency: inactive

## NC(=O)c1ncn([C@@H]2O[C@H](CO)[C@@H](O)[C@@H]2O)c1N
CRL-7250
  max response: -3.14%
HEK293
  max response: 2.62%
HaCat [1]
  outcome: inactive
KB-3-1
  max response: 1.9%
NIH3T3 [2]
  outcome: inactive
HACAT [3]
  outcome: inactive
MCC-13
  Potency: inactive
MKL-1
  Potency: inactive
MKL-2
  Potency: inactive
NIH3T3 [4]
  outcome: inactive
UISO
  Potency: inactive
WaGa
  Potency: inactive

## COc1ccc([C@@H]2CNC(=O)C2)cc1OC1CCCC1
CRL-7250
  outcome: inactive
HEK293
  max response: 2.8%
HaCat [1]
  outcome: inactive
KB-3-1
  outcome: inactive
NIH3T3 [2]
  outcome: inactive
HACAT [3]
  outcome: inactive
MCC-13
  Potency: inactive
MCC-26
  Potency: inactive
MKL-1
  Potency: inactive
NIH3T3 [4]
  outcome: inactive
